In PubChem BioAssay (NCATS):
Records with an inconclusive call do not appear. Active and inactive are the calls of the source. Calls follow the shape of the dose curve; as a rule, active = well fitted inhibition curve with a large enough effect; inconclusive = small, poorly fitted or top-dose-only effect; inactive = flat fitted curve, though single readings scatter.

Molecular target: Lysine-specific demethylase 5B (Homo sapiens) (UniProt Q9UGL1)
Assay: Optimization screen for KDM5B Histone Demethylases FDH coupled qHTS against the LOPAC library (AID 1347166); also: 0% is about no effect
Details: KDM5B demethylation, FDH-coupled NADH fluorescence (FDH is formaldehyde dehydrogenase); series mostly up to 57.5 µM; activity, negative = inhibition: at the top concentration
Method in brief: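 KDM5BDeltaAP (200nM final) in 50mM HEPES pH 7.5, 0.01% Tween-20 was preincubated with compound for 10 min at room temperature. A substrate mix of 12.5uM H3K4Me3, 25uM a-ketoglutarate, ascorbate, Fe2+, NAD+ and formaldehyde dehydrogenase was then added. NADH fluorescence (340/450 nm) was read initially and after 30 min.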

Sequence of Lysine-specific demethylase 5B (Homo sapiens) (Q9UGL1 whole entry, looked up): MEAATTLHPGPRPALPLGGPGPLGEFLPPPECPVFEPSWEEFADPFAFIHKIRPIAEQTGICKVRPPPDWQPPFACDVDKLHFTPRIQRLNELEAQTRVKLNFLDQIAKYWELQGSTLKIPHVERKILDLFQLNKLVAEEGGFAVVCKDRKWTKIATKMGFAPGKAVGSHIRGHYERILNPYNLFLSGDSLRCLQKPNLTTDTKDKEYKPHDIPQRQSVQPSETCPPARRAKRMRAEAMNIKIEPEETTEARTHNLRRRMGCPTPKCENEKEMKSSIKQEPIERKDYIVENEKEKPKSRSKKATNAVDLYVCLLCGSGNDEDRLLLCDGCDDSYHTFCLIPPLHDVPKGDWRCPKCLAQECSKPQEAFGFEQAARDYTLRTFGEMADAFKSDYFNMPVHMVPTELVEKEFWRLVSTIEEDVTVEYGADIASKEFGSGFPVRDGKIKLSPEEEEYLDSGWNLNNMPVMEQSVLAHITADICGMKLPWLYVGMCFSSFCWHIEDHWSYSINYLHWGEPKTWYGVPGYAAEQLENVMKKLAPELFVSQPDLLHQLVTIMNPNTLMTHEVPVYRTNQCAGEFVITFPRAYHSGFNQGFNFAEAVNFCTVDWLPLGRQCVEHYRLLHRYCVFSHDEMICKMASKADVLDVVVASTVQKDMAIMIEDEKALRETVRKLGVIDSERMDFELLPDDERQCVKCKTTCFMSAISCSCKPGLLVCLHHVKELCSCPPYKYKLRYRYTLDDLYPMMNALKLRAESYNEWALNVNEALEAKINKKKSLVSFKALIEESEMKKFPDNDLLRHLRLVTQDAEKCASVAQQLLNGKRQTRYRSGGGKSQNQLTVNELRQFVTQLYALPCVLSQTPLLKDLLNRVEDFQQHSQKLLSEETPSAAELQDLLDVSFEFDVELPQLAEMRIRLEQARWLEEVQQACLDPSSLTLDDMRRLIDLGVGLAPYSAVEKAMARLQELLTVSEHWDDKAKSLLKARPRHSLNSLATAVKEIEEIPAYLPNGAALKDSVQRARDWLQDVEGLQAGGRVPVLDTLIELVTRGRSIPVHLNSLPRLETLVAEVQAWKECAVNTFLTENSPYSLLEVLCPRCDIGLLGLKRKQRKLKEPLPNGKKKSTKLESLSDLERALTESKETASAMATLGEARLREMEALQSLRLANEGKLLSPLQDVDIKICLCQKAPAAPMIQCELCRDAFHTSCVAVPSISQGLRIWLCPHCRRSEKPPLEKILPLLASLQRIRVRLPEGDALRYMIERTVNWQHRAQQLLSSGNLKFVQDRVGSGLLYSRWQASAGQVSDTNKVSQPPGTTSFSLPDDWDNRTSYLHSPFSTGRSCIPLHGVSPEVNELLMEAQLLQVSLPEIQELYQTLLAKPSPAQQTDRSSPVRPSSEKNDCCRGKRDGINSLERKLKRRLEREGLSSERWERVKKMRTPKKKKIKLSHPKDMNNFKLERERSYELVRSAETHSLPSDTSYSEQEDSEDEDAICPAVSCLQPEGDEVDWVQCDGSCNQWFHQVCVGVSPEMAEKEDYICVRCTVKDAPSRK

SMILES | activity, negative = inhibition | outcome
Clc1cnc(Oc2ccc(Oc3ncc(Cl)cc3Cl)cc2)c(Cl)c1 | -7.93% (inactive) | –
CC(=O)[C@H]1CCC2C3CC[C@H]4C[C@H](O)CC[C@]4(C)C3CC[C@@]21C (some centres not stated) | -2.53% (inactive) | –
CC(Cc1ccc(O)cc1)NCC(O)c1cc(O)cc(O)c1 (configuration not stated) | -8.76% (inactive) | –
C[C@]12N[C@H](Cc3ccccc31)c1ccccc12 | -4.12% (inactive) | –
C/C=C(/C)C(=O)O[C@H]1C(C)=C2[C@H]([C@@H]1OC(=O)CCCCCCC)[C@@](C)(OC(C)=O)C[C@H](OC(=O)CCC)[C@@]1(O)[C@H]2OC(=O)[C@@]1(C)O | -27.4% (inactive) | –
CCCN1CCO[C@@H]2c3cc(O)ccc3OC[C@H]21 | – | inactive
CC[C@@]1(O)C(=O)OCc2c1cc1n(c2=O)Cc2cc3ccccc3nc2-1 | 565% (inactive) | –
CNCCc1c[nH]c2ccc(O)cc12 | -26% (inactive) | –
CCCN1CCC[C@H](c2cccc(O)c2)C1 | -2.97% (inactive) | –
CS(=N)(=O)CC[C@H](N)C(=O)O (some centres not stated) | -5.65% (inactive) | –
CN1C2CCC1CC(OC(=O)c1cc(Cl)cc(Cl)c1)C2 (configuration not stated) | -3.11% (inactive) | –
NC1CC1c1ccccc1 (configuration not stated) | -5% (inactive) | –
C[C@@H]1O[C@H](C[N+](C)(C)C)C[C@H]1O | -9.81% (inactive) | –
COC(=O)[C@@H](N)CCCN=C(N)N[N+](=O)[O-] | -10.5% (inactive) | –
NC(=NCCC[C@H](N)C(=O)O)N[N+](=O)[O-] | -2.63% (inactive) | –
COc1cc(C(O)CN)ccc1O (configuration not stated) | -3.81% (inactive) | –
O=C(O)Cc1cnc[nH]1 | -2.96% (inactive) | –
